# Measured values taken from PubChem BioAssay (NCATS).
# Where “and” joins values, the source holds several entries; their conditions need not be identical. Equal entries are not always repeated. Records with an inconclusive call do not appear. Where a call stands in place of a potency, no number is given. The source holds several records for some structures; these can differ, active in one and inactive in another. Calls of active or inactive are those of the source. Unless noted, calls follow the shape of the dose curve; as a rule, active = well fitted curve in the direction sought with a large enough effect; inconclusive = small, poorly fitted or top-dose-only effect, or another doubt; inactive = no such curve, though single readings can be large; an effect the other way counts as inactive or inconclusive.
# Columns and labels:
# [1] = tested on: NIH3T3; assay: qHTS assay to identify novel small-molecules to repurpose for Merkel cell carcinoma treatment (AID 1296009); conditions: MCC and control cell lines, CellTiter-Glo viability, 72 h; at 44.8 µM (top of the series) unless noted; also: nearly all actives have a fitted effect of over 60% in size; also: potency is read from the fitted curve at half-maximal effect
# In short: (§1)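 CellTiter-Glo luminescence after 72 hr compound exposure at 37 degree celsius gave cell viability. Libraries NPC and MIPE were run as 8- and 11-point dose responses; RLUs normalized to DMSO (negative) and no-cell (cytotoxicity) controls.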
# [2] = tested on: WaGa; assay: as above; conditions: MCC and control cell lines, CellTiter-Glo viability, 72 h; series mostly up to 46 µM
# In short: as §1
# [3] = tested on: C33A; assay: Primary qHTS to identify gynecologic anti-cancer compounds using libraries of approved drugs and bioactive compounds (AID 1345084); conditions: Gynecologic cancer cell panel viability, ATPlite luminescence, 48 h; series mostly up to 57.5 µM; also: nearly all actives have a fitted effect of over 55% in size
# In short: (§2)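 Cytotoxicity screen measuring ATP content by luciferase luminescence. Each compound is applied at five concentrations for 48 h at 37 C with 5% CO2.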
# [4] = tested on: CAOV3; assay: as above; conditions: Gynecologic cancer cell panel viability, ATPlite luminescence, 48 h; series mostly up to 57.5 µM
# In short: as §2
# [5] = tested on: CASKI; assay: as above; conditions: Gynecologic cancer cell panel viability, ATPlite luminescence, 48 h; series mostly up to 57.5 µM
# In short: as §2
# [6] = tested on: Es-2; assay: as above; conditions: Gynecologic cancer cell panel viability, ATPlite luminescence, 48 h; series mostly up to 57.5 µM
# In short: as §2
# [7] = tested on: HeLa; assay: as above; conditions: Gynecologic cancer cell panel viability, ATPlite luminescence, 48 h; series mostly up to 57.5 µM
# In short: as §2
# [8] = tested on: Hek293T; assay: as above; conditions: Gynecologic cancer cell panel viability, ATPlite luminescence, 48 h, control line for the selectivity index; series mostly up to 57.5 µM
# In short: as §2
# [9] = tested on: JEG-3; assay: as above; conditions: Gynecologic cancer cell panel viability, ATPlite luminescence, 48 h; series mostly up to 57.5 µM
# In short: as §2
# [10] = tested on: OV90; assay: as above; conditions: Gynecologic cancer cell panel viability, ATPlite luminescence, 48 h; series mostly up to 57.5 µM
# In short: as §2
# [11] = tested on: PA-1; assay: as above; conditions: Gynecologic cancer cell panel viability, ATPlite luminescence, 48 h; series mostly up to 57.5 µM
# In short: as §2
# [12] = tested on: Tov-21-G; assay: as above; conditions: Gynecologic cancer cell panel viability, ATPlite luminescence, 48 h; series mostly up to 57.5 µM
# In short: as §2
# [13] = tested on: Tov112D; assay: as above; conditions: Gynecologic cancer cell panel viability, ATPlite luminescence, 48 h; series mostly up to 57.5 µM
# In short: as §2
# [14] = Drug repurposing screens with cells derived from glioblastoma tumor samples (AID 1345199); conditions: GBM patient neurospheres viability, ATP luminescence, 48 h; also: nearly all actives have a fitted effect of over 40% in size; also: potency is read from the fitted curve at half-maximal effect
# In short: (§3)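 Primary testing used CD133+ neurospheres from four GBM patients, seven concentrations, 48 h exposure and ATP-based viability; confirmation added three slower-growing patient lines.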
# [15] = tested on: astro; assay: as above; conditions: viability, ATP luminescence, 48 h; series mostly up to 45.9 µM
# In short: as §3
# [16] = target: Nuclear receptor subfamily 1 group I member 2 (Rattus norvegicus) (UniProt Q9R1A7); assay: qHTS assay for small molecule activators of the rat pregnane X receptor (rPXR) signaling pathway (AID 651751; call rule not given here); conditions: rPXR reporter cells, luciferase (One-Glo), 24 h
# Chain of Nuclear receptor subfamily 1 group I member 2 (Rattus norvegicus) (Q9R1A7 whole entry, looked up): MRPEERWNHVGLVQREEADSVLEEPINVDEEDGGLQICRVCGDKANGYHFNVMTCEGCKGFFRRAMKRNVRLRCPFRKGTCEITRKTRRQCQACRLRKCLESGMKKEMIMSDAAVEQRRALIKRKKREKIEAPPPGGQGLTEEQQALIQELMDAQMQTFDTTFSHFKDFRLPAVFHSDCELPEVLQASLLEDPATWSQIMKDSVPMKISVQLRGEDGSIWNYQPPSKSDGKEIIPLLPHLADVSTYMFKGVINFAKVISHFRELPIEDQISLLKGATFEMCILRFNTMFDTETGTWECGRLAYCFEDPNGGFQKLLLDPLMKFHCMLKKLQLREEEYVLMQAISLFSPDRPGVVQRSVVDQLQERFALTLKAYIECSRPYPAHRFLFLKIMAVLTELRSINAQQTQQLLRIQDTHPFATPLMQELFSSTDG
# [17] = tested on: UISO; assay: qHTS assay to identify novel small-molecules to repurpose for Merkel cell carcinoma treatment (AID 1296009); conditions: MCC and control cell lines, CellTiter-Glo viability, 72 h; series mostly up to 46 µM; also: nearly all actives have a fitted effect of over 60% in size; also: potency is read from the fitted curve at half-maximal effect
# In short: as §1
# [18] = tested on: SKOV3; assay: Primary qHTS to identify gynecologic anti-cancer compounds using libraries of approved drugs and bioactive compounds (AID 1345084); conditions: Gynecologic cancer cell panel viability, ATPlite luminescence, 48 h; series mostly up to 57.5 µM; also: nearly all actives have a fitted effect of over 55% in size
# In short: as §2
# [19] = qHTS assay to identify inhibitors of the type 1 interferon - major histocompatibility complex class I in skeletal muscle: Counter screen cell viability and HiBit confirmation (AID 1347412); conditions: iHSKM muscle cells + IFN-b, HiBiT or CellTiter-Glo, 24 h; Potency: HiBiT; Viability, at 45.9 µM (top of the series); also: nearly all actives have a fitted effect of over 60% in size
# In short: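 After 24 h with human IFN-beta (4 ng/ml) and compound titrations (top 46 uM final, 1:3, 12 points), HLA-B HiBit myoblasts were lysed for either Nano-Glo HiBiT luminescence or CellTiter Glo viability on paired plates.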
# [20] = qHTS assay for small molecule activators of the human pregnane X receptor (PXR) signaling pathway (AID 720659; call rule not given here)
# [21] = at 45.9 µM (top of the series), tumour line B
# [22] = at 46.1 µM (top of the series), tumour line C
# [23] = at 45.9 µM (top of the series), tumour line D
# [24] = at 46 µM (top of the series), tumour line A
# [25] = at 20 µM (top of the series), tumour line C
# [26] = at 21.2 µM (top of the series), tumour line B
# [27] = at 21.2 µM (top of the series), tumour line D
smiles,measurement,setting,value
Cc1c(C)c2c(c(C)c1O)CCC(C)(COc1ccc(CC3SC(=O)NC3=O)cc1)O2 (stereo unspecified),outcome,[1],inactive
same,Potency,[2],16.8 µM (active) and inactive
same,Potency,[3],inactive
same,Potency,[4],inactive
same,Potency,[5],inactive
same,Potency,[6],inactive
same,Potency,[7],inactive
same,Potency,[8],inactive
same,Potency,[9],inactive
same,Potency,[10],inactive
same,Potency,[11],inactive
same,Potency,[12],inactive
same,Potency,[13],inactive
same,"activity, negative = cell killing",[14]; [21],-4.67% (inactive)
same,"activity, negative = cell killing",[14]; [22],-19.7% (inactive)
same,Potency,[15],10 µM (active)
same,max response,[16],-12.9% (inactive)
Cc1cc([C@@H](C)Nc2ccccc2C(=O)O)c2nc(N3CCOCC3)cc(=O)n2c1,Potency,[17],34 µM (active)
COc1ccccc1-c1cccc(-c2c(O)c3cc(C#N)c(Cl)cc3[nH]c2=O)c1,Potency,[17],inactive
same,Potency,[2],inactive
Cc1cc(SCc2sc(-c3ccc(C(F)(F)F)cc3)nc2C)ccc1OCC(=O)O,outcome,[1],inactive
same,Potency,[17],inactive
same,Potency,[2],inactive
same,Potency,[4],inactive
same,Potency,[5],inactive
same,Potency,[6],inactive
same,Potency,[7],inactive
same,Potency,[8],inactive
same,Potency,[9],inactive
same,Potency,[10],inactive
same,Potency,[11],inactive
same,Potency,[18],inactive
same,Potency,[12],inactive
same,Potency,[13],inactive
N=c1nc(N2CCCCC2)cc(N)n1O,outcome,[1],inactive
same,Potency,[17],inactive
same,Potency,[2],inactive
same,Potency,[3],inactive
same,Potency,[6],inactive
same,Potency,[7],inactive
same,Potency,[8],inactive
same,Potency,[9],inactive
same,Potency,[10],inactive
same,Potency,[11],inactive
same,Potency,[18],inactive
same,Potency,[12],inactive
same,Potency,[13],inactive
same,"activity, negative = cell killing",[14]; [21],-6.91% (inactive)
same,"activity, negative = cell killing",[14]; [23],-11% (inactive)
same,"activity, negative = cell killing",[14]; [24],-16.6% (inactive)
same,Potency,[15],inactive
O=S(=O)(N=Cc1c(O)ccc2ccccc12)c1cccs1,outcome,[1],inactive
same,Potency,[2],inactive
CCOc1ccc(Cc2cc([C@@H]3O[C@H](CO)[C@@H](O)[C@H](O)[C@@H]3O)ccc2Cl)cc1,Potency,[17],inactive
CC1(C)SCCN(S(=O)(=O)c2ccc(OCC#CCO)cc2)[C@@H]1C(=O)NO,Potency,[17],inactive
O=C1[C@H](Cc2ccc(O)cc2)N2C(=O)CCN(C(=O)NCc3ccccc3)[C@H]2CN1Cc1cccc2ccccc12,Potency,[17],4.69 µM (active)
same,Potency,[2],13.2 µM (active)
COc1ccc(CC2=NN3C([C@@H](CCc4ccccc4)[C@@H](C)O)=NC(C)C3C(=O)N2)cc1OC (stereo partly specified),Potency,[17],inactive
same,Potency,[2],inactive
C[C@@H]1CN(Cc2ccc(F)cc2)[C@@H](C)CN1C(=O)c1cc2c(C(=O)C(=O)N(C)C)cn(C)c2cc1Cl,outcome,[1],inactive
same,Potency,[17],inactive
same,Potency,[3],inactive
same,Potency,[5],inactive
same,Potency,[6],inactive
same,Potency,[7],inactive
same,Potency,[8],inactive
same,Potency,[9],inactive
same,Potency,[10],inactive
same,Potency,[11],inactive
same,Potency,[18],inactive
same,Potency,[12],inactive
same,Potency,[13],inactive
Cc1c(CCOc2ccc(C(=O)O)cc2)c2cc(Cl)ccc2n1C(c1ccccc1)c1ccccc1,Potency,[17],inactive
same,Potency,[2],inactive
CNC(=O)c1ccc(N2C(=S)N(c3ccc(C#N)c(C(F)(F)F)c3)C(=O)C2(C)C)cc1F,Potency,[17],inactive
same,Potency,[2],inactive
COc1cc(Oc2ccnc3cc(OC)c(OC)cc23)ccc1NC(=O)NC(C)c1nccs1 (stereo unspecified),outcome,[1],inactive
same,Potency,[2],inactive
same,Potency,[3],inactive
same,Potency,[5],inactive
same,Potency,[6],inactive
same,Potency,[7],inactive
same,Potency,[8],inactive
same,Potency,[9],inactive
same,Potency,[10],inactive
same,Potency,[11],inactive
same,Potency,[18],inactive
same,Potency,[12],inactive
same,Potency,[13],inactive
Nc1ccc(S(=O)(=O)Nc2ccnn2-c2ccccc2)cc1,"activity, negative = cell killing",[14]; [25],-5.82% (inactive)
same,"activity, negative = cell killing",[14]; [26],-5.49% (inactive)
same,"activity, negative = cell killing",[14]; [27],-1.62% (inactive)
same,"activity, negative = cell killing","[14]; at 21.3 µM (top of the series), tumour line A",-21.3% (inactive)
NNCCc1ccccc1,"activity, negative = cell killing",[14]; [25],-0.565% (inactive)
same,"activity, negative = cell killing",[14]; [26],-10.9% (inactive)
COc1c(Cl)cc2c([nH]c3cnccc32)c1NC(=O)c1cccnc1C,Potency,[19],inactive
CC[C@@H](C)[C@H](NC(=O)[C@H](CC1CCCCC1)NC(=O)c1ccno1)C(=O)N1CCC2(CCc3ccccc32)CC1,Potency,[19],inactive
NC(=O)c1cnccn1,outcome,[20],inactive
C[C@]12CCC(=O)C=C1CC[C@@H]1[C@@H]2[C@@H](O)C[C@@]2(C)[C@H]1CC[C@]2(O)C(=O)CO,Potency,[17],inactive
same,Potency,[2],inactive
same,Potency,[3],inactive
same,Potency,[5],inactive
same,Potency,[6],inactive
same,Potency,[7],inactive
same,Potency,[8],inactive
same,Potency,[9],inactive
same,Potency,[11],inactive
same,Potency,[12],inactive
same,Potency,[13],inactive
CCOC(=O)N1CCC(=C2c3ccc(Cl)cc3CCc3cccnc32)CC1,Potency,[17],inactive
same,Potency,[3],inactive
same,Potency,[5],inactive
same,Potency,[8],inactive
same,Potency,[9],inactive
same,Potency,[10],inactive
same,"activity, negative = cell killing",[14]; [21],-28.2% (inactive)
same,"activity, negative = cell killing",[14]; [22],-20.3% (inactive)
same,Potency,[14]; tumour line A,10 µM (active)
COc1nc(-c2ccc3c(c2)OCO3)n(-c2ccc(NC(=O)CSc3ccccc3)cc2)n1,Potency,[17],inactive
same,Potency,[2],inactive
same,Potency,[3],inactive
same,Potency,[4],inactive
same,Potency,[5],inactive
same,Potency,[6],inactive
same,Potency,[8],inactive
same,Potency,[9],inactive
same,Potency,[10],inactive
same,Potency,[11],inactive
same,Potency,[18],inactive
same,Potency,[12],inactive
same,Potency,[13],inactive
CS(=O)(=O)c1ccc(C(=O)Nc2ccc(Cl)c(-c3ccccn3)c2)c(Cl)c1,Potency,[17],inactive
same,Potency,[2],inactive
same,Potency,[5],inactive
same,Potency,[6],inactive
same,Potency,[7],inactive
same,Potency,[8],inactive
same,Potency,[9],inactive
same,Potency,[10],inactive
same,Potency,[11],inactive
same,Potency,[18],inactive
same,Potency,[12],inactive
same,Potency,[13],inactive
COc1cc2nccc(Oc3ccc(NC(=O)NC4CC4)c(Cl)c3)c2cc1C(N)=O,Potency,[17],18.7 µM (active)
same,Potency,[2],1.48 µM (active)
same,Potency,[3],inactive
same,Potency,[5],inactive
same,Potency,[6],inactive
same,Potency,[7],inactive
same,Potency,[8],inactive
same,Potency,[9],inactive
same,Potency,[10],inactive
same,Potency,[11],inactive
same,Potency,[18],inactive
same,Potency,[12],inactive
same,Potency,[13],inactive
CC(=O)Oc1ccccc1C(=O)O,Potency,[17],inactive
same,Potency,[2],inactive
same,Potency,[3],inactive
same,Potency,[5],inactive
same,Potency,[6],inactive
same,Potency,[7],inactive
same,Potency,[8],inactive
same,Potency,[9],inactive
same,Potency,[10],inactive
same,Potency,[11],inactive
same,Potency,[18],inactive
same,Potency,[12],inactive
same,Potency,[13],inactive
same,"activity, negative = cell killing",[14]; [23],-4.86% (inactive)
same,"activity, negative = cell killing",[14]; [24],-15.2% (inactive)
same,"activity, negative = cell killing",[14]; [22],-19.2% (inactive)
same,Potency,[15],inactive
same,max response,[16],-0.967% (inactive) and 1.6% (inactive) and -0.848% (inactive)
same,outcome,[20],inactive
N#Cc1ccc(C(c2ccc(C#N)cc2)n2cncn2)cc1,Potency,[17],inactive
same,Potency,[2],inactive
same,"activity, negative = cell killing",[14]; [25],-3.52% (inactive)
same,"activity, negative = cell killing",[14]; [26],-10% (inactive)
same,"activity, negative = cell killing",[14]; [27],-7.94% (inactive)
same,Potency,[15],inactive
